The list is not random: actives were taken first. Their share in the collection is about 1.6%.
KCNQ2 pot = KCNQ2 (rat) channel potentiation. O88943. CHO-K1 KCNQ2, FluxOR thallium flux fluorescence; active compounds read high. B-score at 10 µM. 310,000 tested, 0.54% active. AID 2239;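 active = fluorescence ratio B-score at least 3 SD of library B-scores, with initial fluorescence B-score within 3 of them, cut at about 5.3 in these data; same plate scores as AID 2156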;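 also: B-score of peak minus minimum over baseline fluorescence ratio after K+ and Tl+ stimulus; positive B-score means potentiation of KCNQ2 with more thallium influx and brighter signal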
Target sequence (O88943 whole entry, looked up): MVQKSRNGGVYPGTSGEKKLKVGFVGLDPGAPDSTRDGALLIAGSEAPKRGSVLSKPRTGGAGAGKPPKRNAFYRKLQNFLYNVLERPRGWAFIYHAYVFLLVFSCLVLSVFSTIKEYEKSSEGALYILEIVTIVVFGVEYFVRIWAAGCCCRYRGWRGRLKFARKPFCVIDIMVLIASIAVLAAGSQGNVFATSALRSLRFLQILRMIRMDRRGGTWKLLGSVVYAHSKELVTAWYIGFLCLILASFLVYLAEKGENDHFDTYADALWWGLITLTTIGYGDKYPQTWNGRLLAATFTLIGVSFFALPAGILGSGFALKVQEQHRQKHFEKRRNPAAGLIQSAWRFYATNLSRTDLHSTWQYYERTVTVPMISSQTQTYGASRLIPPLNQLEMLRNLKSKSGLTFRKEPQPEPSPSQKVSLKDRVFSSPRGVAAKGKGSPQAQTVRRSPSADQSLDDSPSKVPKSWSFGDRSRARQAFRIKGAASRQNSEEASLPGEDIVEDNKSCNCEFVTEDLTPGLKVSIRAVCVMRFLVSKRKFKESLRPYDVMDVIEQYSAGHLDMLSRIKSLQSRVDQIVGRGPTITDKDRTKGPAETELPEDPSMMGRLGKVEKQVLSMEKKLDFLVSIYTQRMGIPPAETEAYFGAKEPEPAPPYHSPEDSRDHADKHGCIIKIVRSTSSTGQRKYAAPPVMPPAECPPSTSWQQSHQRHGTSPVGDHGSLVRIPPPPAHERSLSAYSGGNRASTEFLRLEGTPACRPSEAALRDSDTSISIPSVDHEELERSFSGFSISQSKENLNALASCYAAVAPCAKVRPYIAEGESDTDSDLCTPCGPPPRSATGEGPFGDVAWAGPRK
KCNQ2 block = blocks the rat KCNQ2 potassium channel | O88943 | CHO-K1 KCNQ2, FluxOR thallium flux, 20 min; active compounds read low | B-score at 10 µM | 310,000 tested, 1.1% active;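 active = fluorescence ratio B-score at most minus 3 library SDs, with starting brightness B-score within 2 library SDs, cut at about -5.5 in these data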
Kir21 conf inh = confirmation of mouse Kir2.1 potassium channel inhibitors; AID 2032; shares compounds with KCNQ2 pot; Kir2.1-expressing cells, FluxOR thallium flux fluorescence; active compounds read low; Tl flux remaining, % of negative control (active compounds read low), % at 10 µM; 2,300 tested, 41% active;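 active = Primary-screen hit whose thallium flux fell at least 3 control SD below untreated wells in both duplicates, with normal baseline fluorescence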;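 also: 0% = blank wells without stimulus and 100% = stimulated no-compound controls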
HEK293 Tl flux = alters thallium flux in parental HEK293 cells, Kir2.1 counter-screen; 2,300 tested, 19% active; AID 2105; shares compounds with KCNQ2 pot; FluxOR signal as % of negative control (100 = no effect), % at 10 µM; FluxOR thallium flux fluorescence; 0% = unstimulated blank wells;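 active = dye signal at least 3 control SD above or below untreated wells in both duplicates, raw fluorescence within 3, either direction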;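 also: percent is based on the flux ratio of peak minus minimum fluorescence over baseline F0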
CHO-K1 ctr = counter-screen for KCNQ2 potentiators: effect in parental CHO-K1 cells; shares compounds with KCNQ2 pot; 1,200 tested, 43% active; activity increase over 3SD of controls, % at 10 µM; AID 2282; FluxOR thallium flux fluorescence; zero = vehicle mean+3SD, 100% = vehicle-minus-blank window;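 active = signal rise of at least 3 SD above the untreated control mean, in both duplicate wells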;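 also: counter screen of KCNQ2 potentiator hits so any rise reflects channel-independent effects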
KCNQ1 sel pot = human KCNQ1 counter-target activity of KCNQ2 potentiators. shares compounds with KCNQ2 pot. CHO KCNQ1 stable, FluxOR thallium flux fluorescence; beyond 3SD, as % of vehicle-control signal. activation over 3SD threshold, % at 10 µM. 1,200 tested, 28% active;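 active = fluorescence ratio rise of at least 3 SD of vehicle wells above their mean, in both replicate wells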;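 also: 0% = vehicle mean plus 3 SD and 100% = vehicle minus unstimulated blank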
KCNQ2 pot conf = rat KCNQ2 channel potentiator confirmation; 1,200 tested, 68% active; CHO-KCNQ2 cells, FluxOR thallium flux fluorescence; shares compounds with KCNQ2 pot; potentiation, less the hit threshold, % at 10 µM; AID 2287;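 active = fluorescence ratio rising 3 SD or more over the vehicle control mean in both replicates, plus primary screen hit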;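 also: peak minus minimum thallium fluorescence divided by baseline after K/Tl stimulus; 0% = vehicle mean plus 3 SD and 100% = vehicle minus unstimulated blank difference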
Kir2-1 sel = selectivity of KCNQ2 potentiators: effect on mouse Kir2.1 | shares compounds with KCNQ2 pot | HEK293 Kir2.1, FluxOR thallium flux fluorescence | activity over 3SD threshold, % at 10 µM | 1,200 tested, 2% active;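 active = fluorescence ratio rise of at least 3 SD above the vehicle-control mean, seen in both replicates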;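 also: 0% = vehicle mean plus 3 SD and 100% = vehicle minus no-stimulus blank window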
KCNQ2 W236L MoA = potentiates the retigabine-insensitive rat KCNQ2 W236L mutant channel; shares compounds with KCNQ2 pot; CHO KCNQ2-W236L, automated patch clamp current; current increase over 3SD of negative controls (%), active compounds read high, % at 25 µM; 940 tested, 10% active;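 active = current increase at least 3 SD of the untreated controls above them in both duplicate recordings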
Starred values were filed as active, the others as inactive; i = inactive; . = no result given.

SMILES	KCNQ2 pot	KCNQ2 block	Kir21 conf inh	HEK293 Tl flux	others
CC(=O)C1=C(C)NC(SCC(=O)c2ccc(C)cc2)=C(C#N)C1c1ccco1 (centres undefined)	11.7*	i	i	i	CHO-K1 ctr=-11.6;KCNQ1 sel pot=-19.7;KCNQ2 pot conf=-21.5;Kir2-1 sel=-46.2
Nc1nc(SCC(=O)Nc2ccccc2Sc2ccc(Cl)cc2)n[nH]1	6.21*	i	i	i	CHO-K1 ctr=23.1*;KCNQ1 sel pot=-17.7;KCNQ2 pot conf=9.1*;Kir2-1 sel=-53.2;KCNQ2 W236L MoA=i
CCOC(=O)c1c(-c2ccccc2)csc1NC(=O)CCN1C(=O)c2ccccc2C1=O	.	i	.	.
COc1ccc(C(=O)Nc2ccccc2C(=O)Nc2ccncc2)cc1	.	i	.	.
COc1ccc(C[C@H]2CN3C(=NC[C@H]3Cc3ccccc3)N2CCNC(=O)CCC2CCCCC2)cc1	.	i	47.0%*	i
COC1=C(Nc2ccccc2OC)C(=O)c2ccccc2C1=O	.	i	.	.
O=C(O)c1cc(NC(=O)c2ccc(Cl)c([N+](=O)[O-])c2)cc(C(=O)O)c1	0.26	i	.	.
COc1cc(OC)c(NC(=O)C2CC(=O)N(c3ccc4c(c3)OCCO4)C2)cc1Cl (centres undefined)	0.35	i	.	.
COc1ccc(CN2CCN(C(=O)Cn3nc(C(=O)O)c4ccccc4c3=O)CC2)cc1F	0.11	i	.	.
CC(NC(=O)[C@H](C)N1C(=O)N2CCc3c([nH]c4ccccc34)[C@@]2(C)C1=O)c1ccccc1 (some centres undefined)	.	i	.	.
CC(=O)Nc1nn(C)c2nc3ccc(C)cc3cc12	0.16	i	.	.
Cc1c(Br)cc(C(=O)OC2CCN(C)CC2)c(C)c1C	0.45	i	25.0%*	i
COCCC1CCCCN1C(=O)c1cc(COc2ccc(-n3cncn3)cc2)on1 (centres undefined)	1.42	i	.	.
CC1CCCCC1NC(=O)CNC(=O)c1cccs1 (centres undefined)	1.34	i	.	.
COc1ccc(NC(=O)NC2CCCCC2C)cc1 (centres undefined)	1.09	i	.	.
O=c1c2cc(Cl)ccc2nc(-c2ccccc2Cl)n1O	2.45	i	.	.
CCc1ccc(CN2CCCC(C(=O)Nc3ccccc3-c3ccc(OC)cc3)C2)o1 (centres undefined)	-6.14	-6.14*	i	i
Cc1ccccc1C(=O)O/N=C(\N)c1ccccc1	.	i	.	.
O=C(NNC(=S)NC(=O)c1ccc(Br)cc1)c1cccc([N+](=O)[O-])c1	7.62*	i	i	i	CHO-K1 ctr=-5.0;KCNQ1 sel pot=-14.6;KCNQ2 pot conf=-34.7;Kir2-1 sel=-37.5
COCCn1c(=S)[nH]c2sc3c(c2c1=O)CCC(C)C3 (centres undefined)	15.5*	i	i	i	CHO-K1 ctr=-0.5;KCNQ1 sel pot=3.6*;KCNQ2 pot conf=71.3*;Kir2-1 sel=11.2*;KCNQ2 W236L MoA=i
COc1ccc(C(=O)/C(=C\c2ccco2)N2C=CC=CC2=C(C#N)C#N)cc1	.	i	70.0%*	61.0%*
Cc1ccc(C(C)C)c(OCC(O)CN2CCc3ccccc3C2)c1 (centres undefined)	.	i	63.0%*	i
CCCCCCC(O)(c1ccc(OC)cc1)C(CN1CCOCC1)c1ccccc1 (centres undefined)	6.37*	i	i	i	CHO-K1 ctr=-24.3;KCNQ1 sel pot=-9.0;KCNQ2 pot conf=6.2*;Kir2-1 sel=-44.7;KCNQ2 W236L MoA=i
COC(=O)c1sccc1NC(=O)Nc1ccccc1Cl	2.22	i	.	.
Cc1ccc(CN2CCCN(Cc3cc(C)ccc3C)S2(=O)=O)cc1	7.33*	i	i	i	CHO-K1 ctr=-26.0;KCNQ1 sel pot=-20.2;KCNQ2 pot conf=-22.1;Kir2-1 sel=-27.1
SMILES	KCNQ2 pot	KCNQ2 block	Kir21 conf inh	HEK293 Tl flux	others
CC(C(=O)Nc1ccccc1)C(=O)Nc1ccccc1	0.59	i	.	.
CCOC(=O)N1CCN(C(=O)c2ccc(SC)cc2OC)CC1	0.03	i	.	.
Cc1nn(-c2ccc(Cl)cc2)c2sc(C(=O)c3c(N)n(C)c(=O)n(C)c3=O)cc12	0.12	i	i	i
O=C(NNC(=O)c1ccc(Cl)c(Cl)c1)c1cccnc1	.	i	.	.
COc1cccc(CN(C)C(=O)CSc2nc3ccccc3[nH]2)c1OC	0.62	i	.	.
COc1ccc(C2(C)NC(=O)N(CC(=O)Nc3c(C)n(C)n(-c4ccccc4)c3=O)C2=O)cc1 (centres undefined)	0.18	i	.	.
COc1cccc(OC)c1OCCCN1CCC(Cc2ccccc2)CC1	0.35	i	.	.
CC1CN(CC(O)COCc2ccc3c(c2)OCO3)CC(C)O1 (centres undefined)	0.16	i	.	.
COc1ccc(F)cc1C(=O)C1CCCN(C(=O)c2ocnc2C)C1 (centres undefined)	0.14	i	.	.
COc1ccc(/C(N)=N/OC(=O)CC2CCCCC2)cc1OC	0.35	i	.	.
C=CCc1cccc(Cl)c1OCCCNC1CCCC1	1.21	i	.	.
CCOc1cc(/C=N/NC(=O)C2CC2)ccc1OC(C)C	0.52	i	.	.
COCCCNC(=O)c1cn(CC(C)C)c(=O)c2c1c1ccccc1n2C	0.05	i	.	.
CSC(=S)N/N=C(\C)c1ccccc1	8.71*	i	i	288.5%*	CHO-K1 ctr=-12.1;KCNQ1 sel pot=-12.2;KCNQ2 pot conf=26.5*;Kir2-1 sel=-15.1;KCNQ2 W236L MoA=9.3%*
O=C(CCS(=O)(=O)c1cccc2nonc12)NC1CCCCCC1	11.2*	i	i	i	CHO-K1 ctr=33.3*;KCNQ1 sel pot=-13.4;KCNQ2 pot conf=36.2*;Kir2-1 sel=-40.2;KCNQ2 W236L MoA=i
COc1ccc(-c2cc(=O)oc3cc(OC(C)C(=O)NCCCn4ccnc4)ccc23)cc1 (centres undefined)	.	i	.	.
CCCCCCCCCCCNC(=O)c1ccoc1C	13.4*	i	.	.	CHO-K1 ctr=-20.2;KCNQ1 sel pot=65.6*;KCNQ2 pot conf=36.7*;Kir2-1 sel=-64.0;KCNQ2 W236L MoA=i
COc1ccc(OC)c(CNS(=O)(=O)c2cc(CN3C(=O)c4cccnc4C3=O)ccc2OC)c1	.	i	.	.
COc1ccccc1N1CCN(C(=O)CSc2nc(-c3ccco3)cc(C(F)(F)F)n2)CC1	12*	i	i	i	CHO-K1 ctr=15.5*;KCNQ1 sel pot=12.6*;KCNQ2 pot conf=10.8*;Kir2-1 sel=-26.7;KCNQ2 W236L MoA=i
CC1CN(C(=O)CCC(=O)N2CCCCC2)c2ccccc2O1 (centres undefined)	0.3	i	.	.
CC1(C)C(=O)OC(C(=O)c2ccccc2)C(C)(C)C1=O (centres undefined)	.	i	.	.
CC(NC(=O)Cc1ccc([N+](=O)[O-])cc1)c1ccc2c(c1)OCO2 (centres undefined)	.	i	.	.
O=C(Nc1ccc(CSc2ccccc2)cc1)c1ccco1	6.94*	i	i	i	CHO-K1 ctr=75.8*;KCNQ1 sel pot=-13.2;KCNQ2 pot conf=-1.5;Kir2-1 sel=-45.6;KCNQ2 W236L MoA=i
N#Cc1c(NCCCO)nc(-c2ccccc2)c2c1CCCC2	1.11	i	.	.

Compound activity: PubChem, Johns Hopkins Ion Channel Center
